Assay results from PubChem BioAssay (NCI).
This is part of a sample that, as a whole, favours compounds with a hit. Of some 79,000 tested, about 15% had one in any assay. Values without a mark were called inactive. Activity calls are given as the source filed them. Rule as the data show it: active = growth inhibition above about 70%; inactive = the rest.

What was measured:
[1] = NCI Yeast Anticancer Drug Screen. Data for the mec2-1 strain (AID 157); details: S. cerevisiae mec2-1 strain, stronger effect = higher value
Outline: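 Strain: mec2-1 (DNA repair/cell cycle alteration). Compound exposure, then growth measured; inhibition expressed relative to vehicle.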

[2] = NCI Yeast Anticancer Drug Screen. Data for the rad14 strain (AID 159);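 also: 0% = growth of vehicle-treated control cultures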; details: S. cerevisiae rad14 strain growth inhibition, stronger effect = higher value
Outline: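 DNA repair-defective yeast, compound-exposed; % growth inhibition derived by comparison with vehicle-treated controls.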

[3] = NCI Yeast Anticancer Drug Screen. Data for the sgs1 mgt1 strain (AID 161);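 also: 0% = growth of cultures given vehicle only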; details: S. cerevisiae sgs1 mgt1 strain, stronger effect = higher value
Outline: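 Mutant yeast exposed to compound; growth scored against vehicle-only wells.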

[4] = NCI Yeast Anticancer Drug Screen. Data for the CLN2oe strain (AID 163);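 also: 0% = growth of vehicle-only control cultures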; details: S. cerevisiae CLN2oe strain, stronger effect = higher value
Outline: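 Growth of a genetically modified yeast strain is measured after compound exposure and compared with cultures given vehicle alone.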

[5] = NCI Yeast Anticancer Drug Screen. Data for the cln2 rad14 strain (AID 165);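 also: 0% = growth equal to vehicle treated cultures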; details: S. cerevisiae cln2 rad14 strain, stronger effect = higher value
Outline: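 Compounds are applied to the cln2 rad14 yeast strain, and growth is then compared with that of vehicle-treated cultures to give inhibition.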

[6] = NCI Yeast Anticancer Drug Screen. Data for the bub3 strain (AID 167); details: S. cerevisiae bub3 mutant strain, stronger effect = higher value
Outline: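 In this screen, a yeast mutant lacking normal mitotic checkpoint function is challenged with compound. Relative growth versus vehicle gives the inhibition value.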

[7] = NCI Yeast Anticancer Drug Screen. Data for the wt2 strain (AID 169);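 also: 0% = growth of vehicle-treated yeast cultures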; details: S. cerevisiae wt2 strain growth inhibition, stronger effect = higher value
Outline: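 This strain belongs to a panel of yeast strains with defined genetic alterations in DNA damage repair or cell cycle control. Compounds are applied, and growth inhibition is measured against vehicle-treated cultures.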

[8] = NCI Yeast Anticancer Drug Screen. Data for the mlh1 strain (AID 171);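 also: 0% = growth of vehicle-treated control cultures of the same strain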; details: S. cerevisiae mlh1 strain growth inhibition, stronger effect = higher value
Outline: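 Growth of the mutant yeast strain after compound exposure, expressed as inhibition relative to vehicle-only controls.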

[9] = NCI Yeast Anticancer Drug Screen. Data for the sgs1 strain (AID 173);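 also: 0% = growth of vehicle-only control cultures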; details: S. cerevisiae sgs1 mutant, stronger effect = higher value
Outline: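 Growth of a yeast strain bearing a defined genetic alteration is measured after compound treatment. Inhibition is expressed relative to vehicle-only controls.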

[10] = NCI Yeast Anticancer Drug Screen. Data for the mlh1 rad18 strain (AID 175); details: S. cerevisiae mlh1 rad18 strain growth inhibition, stronger effect = higher value
Outline: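 Read-out is yeast growth inhibition, calculated against vehicle-only controls. The compound was applied to a strain engineered with DNA damage repair alterations.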

[11] = NCI Yeast Anticancer Drug Screen. Data for the rad18 strain (AID 177); details: S. cerevisiae rad18 mutant growth inhibition, stronger effect = higher value
Outline: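 Growth of the mutant yeast strain after compound exposure, normalised to vehicle-only cultures.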

[12] = at 5.0 µM (retest, dose inferred, filed as 0.5)
[13] = at 50.0 µM (retest, dose inferred, filed as 5.0)

CC(C)c1cc(C(C)C)c(O)c(C([O-])[O-])c1.CC(C)c1cc(C(C)C)c(O)c(C([O-])[O-])c1.CC(C)c1cc(C(C)C)c(O)c(C([OH2+])[OH2+])c1.CC(C)c1cc(C(C)C)c(O)c(C([OH2+])[OH2+])c1.[Cu+2].[Cu+2].[OH3+].[OH3+]
growth inhibition [1, 12]: 1% | growth inhibition ([1]; at 11.0 µM): 36% | growth inhibition ([1]; at 33.0 µM): 52% | growth inhibition [1, 13]: 27% | growth inhibition ([1]; at 50.0 µM): 38.1% | growth inhibition ([1]; at 100.0 µM): 76% (active) | growth inhibition ([2]; at 1.2 µM): 5% | growth inhibition ([2]; at 3.7 µM): 14% | growth inhibition ([2]; at 11.0 µM): 29% | growth inhibition ([2]; at 33.0 µM): 64% | growth inhibition ([2]; at 100.0 µM): 93% (active) | growth inhibition [3, 12]: -9% | growth inhibition [3, 13]: 40% | growth inhibition ([3]; at 50.0 µM): 43% | growth inhibition ([4]; at 1.2 µM): 3% | growth inhibition ([4]; at 3.7 µM): 9% | growth inhibition ([4]; at 11.0 µM): 34% | growth inhibition ([4]; at 33.0 µM): 58% | growth inhibition ([4]; at 100.0 µM): 83% (active) | growth inhibition [5, 12]: 3% | growth inhibition [5, 13]: 12% | growth inhibition ([5]; at 50.0 µM): 53.2% | growth inhibition ([6]; at 1.2 µM): 1% | growth inhibition ([6]; at 3.7 µM): 9% | growth inhibition [6, 12]: 4% | growth inhibition ([6]; at 11.0 µM): 19% | growth inhibition ([6]; at 33.0 µM): 47% | growth inhibition [6, 13]: 1% | growth inhibition ([6]; at 50.0 µM): 96.7% (active) | growth inhibition ([6]; at 100.0 µM): 70% (active) | growth inhibition ([7]; at 1.2 µM): -4% | growth inhibition ([7]; at 3.7 µM): -2% | growth inhibition ([7]; at 11.0 µM): 32% | growth inhibition ([7]; at 33.0 µM): 70% (active) | growth inhibition ([7]; at 100.0 µM): 93% (active) | growth inhibition ([8]; at 1.2 µM): 2% | growth inhibition ([8]; at 3.7 µM): 15% | growth inhibition ([8]; at 11.0 µM): 29% | growth inhibition ([8]; at 33.0 µM): 60% | growth inhibition ([8]; at 100.0 µM): 93% (active) | growth inhibition ([9]; at 1.2 µM): -11% | growth inhibition ([9]; at 3.7 µM): -19% | growth inhibition ([9]; at 11.0 µM): 27% | growth inhibition ([9]; at 33.0 µM): 78% (active) | growth inhibition ([9]; at 100.0 µM): 93% (active) | growth inhibition [10, 12]: -12% | growth inhibition [10, 13]: 59% | growth inhibition ([10]; at 50.0 µM): 38.2% | growth inhibition ([11]; at 1.2 µM): 2% | growth inhibition ([11]; at 3.7 µM): 10% | growth inhibition ([11]; at 11.0 µM): 34% | growth inhibition ([11]; at 33.0 µM): 57% | growth inhibition ([11]; at 100.0 µM): 87% (active)
